Source: PubChem BioAssay (NCI)
The panel holds about 83,000 compounds, 20% with a hit somewhere; the sample as a whole holds those more often.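 How to read the values: 0–100, growth inhibition (40 = 60% inhibited); 0, no net growth; -100 to 0, cell death (-40 = 40% of starting cells died; -100 = all dead).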 A number with no mark means an inactive call. The source made the active and inactive calls. Rule for the calls: active = growth percent below 10; inactive = the rest.

How the values were obtained:
Test in all cases: NCI-60 one-dose screen, 48 h (100 = growth as untreated, 0 = no growth, -100 = all killed)
Conditions in all cases: 10 µM unless noted
HT29 colon = system: HT29 colon
SNB-75 CNS = system: SNB-75 CNS
SNB-19 CNS = system: SNB-19 CNS
U251 CNS = system: U251 CNS
PC-3 prostate = system: PC-3 prostate
SK-MEL-5 melanoma = system: SK-MEL-5 melanoma
UACC-62 melanoma = system: UACC-62 melanoma
LOX IMVI melanoma = system: LOX IMVI melanoma
SK-MEL-28 melanoma = system: SK-MEL-28 melanoma
SK-MEL-2 melanoma = system: SK-MEL-2 melanoma
EKVX NSCLC = system: EKVX NSCLC
SN12C renal = system: SN12C renal
UO-31 renal = system: UO-31 renal
TK-10 renal = system: TK-10 renal
ACHN renal = system: ACHN renal
CAKI-1 renal = system: CAKI-1 renal
CCRF-CEM leukemia = system: CCRF-CEM leukemia
MOLT-4 leukemia = system: MOLT-4 leukemia
A498 renal = system: A498 renal

SMILES	growth (HT29 colon)	growth (SNB-75 CNS)	growth (SNB-19 CNS)	growth (U251 CNS)	growth (PC-3 prostate)	growth (SK-MEL-5 melanoma)	growth (UACC-62 melanoma)	growth (LOX IMVI melanoma)	growth (SK-MEL-28 melanoma)	growth (SK-MEL-2 melanoma)	growth (EKVX NSCLC)	growth (SN12C renal)	growth (UO-31 renal)	growth (TK-10 renal)	growth (ACHN renal)	growth (CAKI-1 renal)	growth (CCRF-CEM leukemia)	growth (MOLT-4 leukemia)	growth (A498 renal) [%]
O=S(=O)(NCCNc1nccc(-c2c(-c3cccc(O)c3)nc3occn23)n1)c1ccc(Cl)cc1	62.9%	109%	118%	110%	96.5%	52.2%	19.2%	72.3%	48.2%	83.4%	125%	100%	110%	143%	98.5%	79.6%	106%	103%	–
NS(=O)(=O)c1ccc(CCN2C(=O)C3C(C2=O)C2(Cl)C(Cl)=C(Cl)C3(Cl)C2(Cl)Cl)cc1 (stereo not given)	85.8%	88%	101%	104%	42.3%	92.9%	75.2%	92.1%	108%	99%	93%	99.9%	85.8%	110%	111%	71.7%	49.6%	88.3%	114
O=C1c2ccccc2CCC12OC2c1cn(-c2ccccc2)nc1-c1ccc(Cl)cc1 (stereo not given)	102%	90.9%	91.9%	64.8%	83.6%	83.1%	63.8%	81.6%	100%	112%	–	101%	88.6%	113%	98.8%	74.3%	86.3%	–	91.9
C=C1C(=O)O[C@H]2[C@H]1CC/C(COC(=O)NCCc1c[nH]c3ccc(OC)cc13)=C\CC[C@@]1(C)O[C@@H]21	-15.2% (active)	55.5%	51.6%	35.5%	54.7%	64.7%	21.6%	-22.4% (active)	-10.8% (active)	62.1%	19.8%	-34.4% (active)	-99.3% (active)	-13.1% (active)	-59% (active)	-66.2% (active)	-6.35% (active)	3.53% (active)	–
O=[N+]([O-])CC(c1ccccc1)c1c[nH]c2ccccc12 (stereo not given)	12.5%	27.2%	58%	35.7%	86.1%	50.9%	35%	45.5%	59.9%	22.8%	67%	52.8%	67.3%	69.7%	71.1%	42%	46.9%	27.4%	–
COc1ccccc1/C(C)=N/NC(=O)CSc1nc2ccccc2c(=O)n1Cc1ccc(S(N)(=O)=O)cc1	114%	89.7%	93.3%	103%	111%	97.5%	97.4%	89.9%	114%	106%	85.6%	102%	77.3%	96.1%	105%	85.4%	94.5%	97%	–
N#CC(C#N)=Cc1cc2ccccc2nc1Oc1ccc(C(F)(F)F)cc1	100%	84.2%	93.2%	91.2%	51.5%	94.7%	78.4%	76.4%	104%	103%	84.1%	91.9%	43.8%	114%	88.7%	67.7%	0.288% (active)	54.8%	–
COc1cc(C=O)ccc1OC1OC(COC(C)=O)C(OC(C)=O)C(OC(C)=O)C1OC(C)=O (stereo not given)	105%	106%	103%	94.2%	95.8%	98.2%	100%	103%	110%	98.6%	99.9%	97.9%	93.1%	107%	107%	98.8%	54.9%	110%	–
CCNC(=O)Oc1ccc(/C(=C(\C)c2ccccc2)c2ccc(OCCN(CC)CC)cc2)cc1	15.3%	78.5%	86.9%	68.2%	–	34.4%	59.1%	65.3%	63.3%	97.6%	96%	82.1%	61.6%	95.6%	102%	59.3%	84%	76.2%	–
CCc1ccc(-c2cn3ccnc3c(-c3ccc4ncn(Cc5ccccc5)c4c3)n2)cc1	31.2%	70.7%	79.1%	53.9%	49.6%	52.1%	75.1%	49.8%	80.9%	85.2%	60.3%	77.5%	42.2%	84.5%	55.3%	52.1%	50.3%	45.8%	105
Cn1cc(-c2nc(-c3c[nH]c4c(Cl)nccc34)cs2)c2cc(F)ccc21	87.8%	107%	98%	85.8%	92.9%	–	97.5%	109%	112%	95.6%	94.2%	98.6%	103%	95%	114%	99.2%	97.8%	–	83.2
O=C(CCN1CCCC1)Nc1ccc2c(NCCCCc3ccccc3)c3ccccc3nc2c1	6.39% (active)	16.6%	-49.5% (active)	-57.8% (active)	–	-30.9% (active)	65.2%	-89.3% (active)	-63.4% (active)	-7.21% (active)	38.3%	-60.8% (active)	37%	-36.5% (active)	24.8%	9.94% (active)	-25.2% (active)	-26.2% (active)	–
C=C1C(=O)O[C@H]2[C@H]1CC/C(CNC(=O)/C=C/c1ccccc1)=C\CC[C@@]1(C)O[C@@H]21	-22.8% (active)	86.8%	52.5%	–	9.48% (active)	40.6%	-81.6% (active)	-88% (active)	-38.1% (active)	40.8%	-16.2% (active)	-32.1% (active)	-85.2% (active)	-47.1% (active)	-34.5% (active)	-88.1% (active)	1.78% (active)	-26.4% (active)	–
O=C(Nc1ccc(-c2ccc3c(c2)NC(=O)/C3=C\c2ccc[nH]2)cc1)NC1CC1	88%	89.8%	92.6%	75%	99.4%	94%	97.7%	89.3%	111%	112%	–	101%	88.2%	108%	101%	99.9%	86.1%	94.2%	–
O=C(NCCc1ccccc1)Nc1ccc2cc3ccc(NC(=O)NCCc4ccccc4)cc3nc2c1	31.4%	17.1%	-31.8% (active)	–	19.3%	60.9%	-51.2% (active)	-79.8% (active)	-29.4% (active)	0.339% (active)	71.9%	-40.1% (active)	89.9%	99.2%	100%	86.6%	0.959% (active)	-46.4% (active)	–
C=C(C)[C@@H]1CC[C@]2(CN)CC[C@]3(C)[C@H](CC[C@@H]4[C@@]5(C)CCCNC(C)(C)[C@@H]5CC[C@]43C)[C@@H]12	-85.8% (active)	-27.7% (active)	-58.5% (active)	-89.7% (active)	-10.5% (active)	-9.72% (active)	29%	-98.3% (active)	-28.3% (active)	6.75% (active)	–	-25.5% (active)	5.31% (active)	-10.6% (active)	-91.8% (active)	-94.5% (active)	-27.4% (active)	-45.4% (active)	–
COc1cc(F)c(/C=C/c2cc(/C=C/c3cc(OC)c(OC)cc3F)on2)cc1OC	77.9%	98.2%	76.8%	83.1%	74%	91.9%	66.1%	81.9%	82.7%	76.3%	102%	91.6%	91.2%	100%	80%	90.1%	91.9%	91.1%	–
